Data from PubChem BioAssay (NCI).
The panel holds about 83,000 compounds, 20% with a hit somewhere; the sample as a whole holds those more often.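 Method: cells in 96-well plates; compound added at one concentration; 48 h incubation; percent growth measured; values under 10 scored active.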 A number with no mark means an inactive call. Calls of active or inactive are those of the source.

How the values were obtained:
Experiment in all cases: NCI-60 one-dose screen, 48 h (100 = growth as untreated, 0 = no growth, -100 = all killed)
Conditions in all cases: 10 µM unless noted
[1] = tested on: DU-145 prostate
[2] = tested on: K-562 leukemia
[3] = tested on: MALME-3M melanoma
[4] = tested on: RXF 393 renal
[5] = tested on: SF-268 CNS
[6] = tested on: SF-295 CNS
[7] = tested on: SF-539 CNS
[8] = tested on: UACC-257 melanoma
[9] = tested on: HCT-15 colon
[10] = tested on: HT29 colon
[11] = tested on: SNB-75 CNS
[12] = tested on: U251 CNS
[13] = tested on: PC-3 prostate
[14] = tested on: SK-MEL-5 melanoma
[15] = tested on: UACC-62 melanoma
[16] = tested on: LOX IMVI melanoma
[17] = tested on: SK-MEL-28 melanoma
[18] = tested on: MDA-MB-231 breast
[19] = tested on: M14 melanoma
[20] = tested on: SNB-19 CNS

Structure (SMILES)	growth [1]	growth [2]	growth [3]	growth [4]	growth [5]	growth [6]	growth [7]	growth [8]	growth [9]	growth [10]	growth [11]	growth [12]	growth [13]	growth [14]	growth [15]	growth [16]	growth [17]	growth [18]	growth [19]	growth [20]
COc1ccc(NC(=O)c2cccc(-c3cc(=O)c4c(O)c(OC)c(OC)cc4o3)c2)cc1	96.9%	91.8%	80.6%	92%	54.6%	104%	56.1%	79.2%	107%	87.7%	-5.24% (active)	73.2%	86.2%	91.4%	81.1%	79.7%	104%			
Nc1c(C(=O)Nc2ccccc2)sc2nc3c(cc12)CCCCCC3	18.6%	7.92% (active)	31.3%	-38.7% (active)	36.6%	-0.47% (active)	-41.8% (active)	44.9%	16.3%	-9.08% (active)	4.5% (active)	9.62% (active)	31.8%	9.45% (active)		35.1%	27.8%			
Cc1cc(=O)[nH]c(N/N=C/c2cc(Br)ccc2O)n1	41.7%	22.5%		70.2%	25.2%	5.67% (active)	16.3%	14.1%	30.5%	58.9%	62.9%	26.8%	56.8%	26.3%	4.29% (active)	9.27% (active)	42.8%	35.5%	10%	40.6%
COc1ccc(-c2nc3sccn3c2/C=C/C(=O)c2c[nH]c3ccccc23)cc1	57.3%	78.9%	69.8%		61.3%	78.5%	82.7%	87.2%	60.5%	79.7%	39.1%	46.2%		58.8%	76.1%	37.5%	76.7%	32.7%		92.2%
O=C1CSC(c2ccccc2)N1c1ccccc1 (configuration not stated)	107%	107%		95.8%	105%	96.6%	108%	101%	98.9%	116%	99.5%	102%	91.4%	98.1%	103%	97.7%	106%	103%	99.5%	99.1%
c1ccc2[nH]c(SSc3nc4ncncc4[nH]3)nc2c1	29.5%	17.1%		64.7%	30.1%	-39% (active)	8.16% (active)	42%	26.9%	29.5%	45.5%	54%	42.9%	28.1%	12.7%	4.64% (active)	86%	36.1%	8.49% (active)	84.4%
COc1cc(NC(=O)c2cccc(-c3cc(=O)c4c(OC)c(OC)c(OC)cc4o3)c2)cc(OC)c1OC	54.3%	27.6%	56.4%	53.2%	67.1%	45%	52.6%	52.8%	40.7%	31.1%	74.7%	44.9%	52.4%	8.34% (active)	50.5%	24.4%	63.5%			56.3%
COc1cc(NC(=O)c2cccc(-c3cc(=O)c4c(O)c(OC)c(OC)cc4o3)c2)cc(OC)c1OC	57.3%	54.5%	51%	75%	61.9%	61.5%	51.7%	66.1%	59.9%	62.8%	32.3%	44.8%	49.8%	39.2%	49.4%	33%	77.4%			50%
COC1=CC(c2ccc[nH]2)=N/C1=C\c1[nH]c(C)c(C(=O)OCCn2cc(CCC[C@@H]3Cc4cc(O)ccc4C4CC[C@]5(C)[C@@H](O)CC[C@H]5C43)nn2)c1C (some centres not stated)	50.1%	51.9%	131%	60.1%	69.9%	96.1%	64.2%	96.4%	25%	18.9%	44.7%	47.1%	50.4%	88.2%		-17% (active)	94.5%			
CCOC(=O)Cc1csc2nc(-c3ccccc3)nn12	108%	128%		110%	105%	127%	95.6%	119%	113%	106%	105%	106%	101%	107%	98.6%	89%	117%	104%	104%	90.2%
Cn1cc(-c2ccc3ncc(-c4ccc(CC(=O)Nc5cc(C(C)(C)C)nn5C)cc4)cc3c2)cn1	18.1% [30 µM]	7% [30 µM] (active)	-0.381% [30 µM] (active)		25.3% [30 µM]	12.2% [30 µM]	19.3% [30 µM]	7.37% [30 µM] (active)	7.79% [30 µM] (active)	36.5% [30 µM]	22% [30 µM]	35% [30 µM]	5.27% [30 µM] (active)		-33.9% [30 µM] (active)	-18.4% [30 µM] (active)	14.5% [30 µM]	36% [30 µM]		41.9% [30 µM]
Cc1nc(-c2ccccc2)cc2c(O)c(C(=O)N/N=C/c3ccc(N(C)C)cc3)[nH]c(=O)c12	75.1%	62.6%	98.2%		81.7%	94.1%	69.7%	106%	83.1%	72.9%	62.2%	41.8%		83.4%	97.3%	75.8%	80.2%	71.7%		117%
C=C1C(=O)O[C@H]2[C@H]1CC/C(COC(=O)/C=C\C(=O)NCc1ccc(Cn3c(=O)sn(CCCI)c3=O)cc1)=C\CC[C@@]1(C)O[C@@H]21	-90.4% (active)	-10.1% (active)	-94.2% (active)		-81.7% (active)	58%	-98.7% (active)	-53.7% (active)	-38% (active)	-30.1% (active)	-63.9% (active)	-72% (active)	-70.6% (active)		-98.2% (active)	-83.2% (active)	-94.7% (active)	-83.3% (active)		
C=CC(=O)N[C@@H](Cc1ccc(-c2cc(Cl)cc(Cl)c2)cc1)[C@@H](O)[C@H](O)C(=O)O	109%	101%	96.6%		101%	100%	94.9%		104%	87.9%	104%	92.1%	89.4%	99.3%	89.3%	98.4%	107%	104%	99.4%	98.1%
O=C1/C(=C/c2ccc([N+](=O)[O-])cc2)COc2ccc(O)c(O)c21	-19.1% (active)	5.31% (active)	-44.2% (active)		-25.3% (active)	83.7%	-91.6% (active)	40.3%	-45.9% (active)	4.87% (active)	18.8%	-34.7% (active)	-6.72% (active)		-19.2% (active)	-75.5% (active)		-27.1% (active)		
COc1cc(-c2ncn(/C=C\c3nnco3)n2)cc(C(F)(F)F)c1	18.4%	6.9% (active)	2.52% (active)	-26.2% (active)	10.9%	53.6%	6.11% (active)	53%	17.6%		4.47% (active)	14.7%	33.6%	-11.8% (active)	13.2%	-27.3% (active)	6.79% (active)			23.3%
O=C(c1ccccc1)c1ccc(Cl)c([N+](=O)[O-])c1	75.4%	7.38% (active)		104%	88.6%	99%	97.9%	87.6%	90%	83%	87.7%	97.1%	90.2%	101%	93.2%	37.1%	96.8%	114%	94.6%	98.5%
